The values that follow come from PubChem BioAssay.

Measured potencies and affinities stand elsewhere. Inconclusive results are not listed. Unmarked numbers belong to inactive results. Activity calls are given as the source filed them. Unless noted, no rule for the calls is given here.

A short description of assay [1]: RMG-1 ovarian cancer cell viability loss – cherry-pick, dose response (AID 687029;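 active = signal drop whose fitted half-maximal concentration is at most twice the top valid dose, in every test run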;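 also: cells exposed to compound for 96 hours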). Conditions: RMG-1 viability, CellTiterGlo ATP luminescence, 96 h; series mostly up to 35 µM. On the technique in general: ATP-based viability assays read luminescence as a measure of living cells.
Assay [2] is described as follows: CMV-driven luciferase expression suppression in HEK293 – cell-based, luminescence, dry powder, counter-screen for Pax8 inhibitor project, dose response (AID 743020;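 active = signal-lowering compounds whose fitted half-maximal concentration is at or below twice the top tested dose in every run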;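 also: HEK293 cells stably expressing the CMV luciferase reporter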). The note with it: HEK293 CMV-luciferase reporter, SteadyGlo luminescence, 24 h; series mostly up to 35 µM. A general note: Counterscreens check selectivity or assay interference.
The nature of assay [3]: general cell-killing toxicity readout – plate reader, dry powder samples, cytotoxicity control for PAX8 inhibitor project, dose response (AID 743021). Conditions: cell line, non-specific cytotoxicity counter-screen; series mostly up to 35 µM.
Assay [4] is described as follows: IGROV1 cell killing – plate reader, dry powder samples, PAX8 inhibitor project, dose response (AID 743043).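 Also: more negative means fewer viable cells or more cytotoxicity.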 Conditions: IGROV1 ovarian cancer cell cytotoxicity; series mostly up to 35 µM.
Assay [5] can be described thus: toxicity toward immortalized ovarian surface epithelium – cell-based, plate reader, dry powder samples, cytotoxicity control for PAX8 inhibitor project, dose response (AID 743045).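 Also: 0% = neutral control median and -100% = positive control median; more negative values mean more cell killing.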 Conditions: IOSE-T80 ovarian epithelial cells; series mostly up to 35 µM.
Assay [6] in a line: A2780 cell killing – plate reader, dry powder samples, cytotoxicity control, dose response (AID 743046).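 Also: 0% = neutral control wells and -100% = cytotoxic reference compound.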 Conditions: A2780 ovarian cancer cytotoxicity; series mostly up to 35 µM.
Assay [7] is described as follows: OVCAR-3 cell viability loss – plate reader, dry powder samples, PAX8 inhibitor project, dose response (AID 743044). The note with it: NIH:OVCAR-3 ovarian cancer cell viability; max activity: at 35 µM, active compounds read low unless noted; series mostly up to 50 µM.
A short description of assay [8]: OVCAR8 cell viability loss – plate reader, dry powder samples, PAX8 project, dose response (AID 743197). The note with it: series mostly up to 35 µM.

Regarding `COc1ccc(S(=O)(=O)Nc2ccc3c(c2)CC(=O)N([C@@H](C)CO)C[C@@H](C)[C@@H](CN(C)Cc2ccc(-c4ccccc4)cc2)O3)cc1`, the result in assay [1], in assay [2], in assay [3], in assay [4] and in assay [5] was inactive.

Turning to `C[C@@H]1CN([C@H](C)CO)C(=O)c2cc(NC(=O)Nc3ccccc3)ccc2O[C@@H](C)CCCCO[C@@H]1CN(C)Cc1ccc(C(F)(F)F)cc1`, the outcome in assay [1], in assay [2], in assay [3], in assay [5] and in assay [6] was inactive.

Regarding `CN1c2ccc(-c3ccccc3)cc2[C@H]2[C@H](CCN2C(=O)NC2CCCCC2)[C@@H]1CO`, the result in assay [1], in assay [2], in assay [3], in assay [4] and in assay [6] was inactive.

Take `COc1ccc(S(=O)(=O)Nc2ccc3c(c2)C(=O)N([C@H](C)CO)C[C@H](C)[C@H](CN(C)Cc2ccc(C(F)(F)F)cc2)OCCCC[C@H](C)O3)cc1`: the compound was classed as inactive in assay [1], in assay [2], in assay [3], in assay [4] and in assay [6].

In the case of `Cc1ccc2cccc(NS(=O)(=O)c3ccccc3)c2n1`, the compound was classed as inactive in assay [1], in assay [2], in assay [3] and in assay [7].

Turning to `O=C1/C(=C/c2ccccc2F)SC(=S)N1CC(=O)N1CCCCC1c1cccnc1` (configuration not stated), the call in assay [1], in assay [2], in assay [3], in assay [4] and in assay [6] was inactive.

Turning to `C[C@H]1CCCCO[C@H](CN(C)C(=O)C2CCCCC2)[C@@H](C)CN([C@@H](C)CO)C(=O)c2cc(NC(=O)Nc3ccc(F)cc3)ccc2O1`, the result in assay [1], in assay [2], in assay [3], in assay [5], in assay [6] and in assay [8] was inactive. In assay [7], the max activity was -23.8%.

Regarding `CC[C@@H]1CCC[C@@H](O)[C@@H](C)C(=O)O[C@H](C)[C@@H](C)C/C=C(C)/C(OC)=C\C(=O)N(C)C([C@@H](C)CC)C(=O)N(C)[C@@H](C(C)C)C(=O)N(C)[C@@H](COC)C(=O)N2CCC[C@H]2C(=O)N(C)[C@@H](C(C)C)C(=O)N2CCC[C@H]2C(=O)O1` (some centres not stated), the compound was classed as inactive in assay [1] and in assay [3].

Take `C=CCN1C(=O)/C(=C/c2ccc(OC(C)=O)c(OCC)c2[N+](=O)[O-])SC1=S`: the outcome in assay [1] and in assay [3] was inactive.

Consider `CCOCC(=O)NC1CCc2cc(OC(=O)COCC)c(OC)c(OC)c2-c2ccc(SC)c(=O)cc21` (configuration not stated), for which the outcome in assay [1] and in assay [3] was inactive.

As for `COc1cc(C2C(C#N)=C(N)Oc3cc4c(cc32)OCO4)cc(OC)c1OC` (configuration not stated), the compound was called inactive in assay [1] and in assay [3].

Take `COc1cc2c(c(OC)c1OC)-c1ccc(OC)c(=O)cc1[C@@H](NC(C)=O)CC2`: the result in assay [1] and in assay [3] was inactive.

Take `O=C(c1ccc(Br)cc1)c1cc([N+](=O)[O-])ccc1N1CCCCC1`: the result in assay [1] and in assay [3] was inactive.

Consider `Oc1c(Cl)cc(CN2CCOCC2)c2cccnc12`, for which the compound was classed as inactive in assay [1] and in assay [3].

Take `CC1CCCC=CC2CC(OC(=O)CN(C)C)CC2C(O)C=CC(=O)O1` (configuration not stated): the call in assay [1] and in assay [3] was inactive.

`COc1ccc(/C=C/C(=O)c2cc(F)ccc2OC(=O)c2ccccc2C)cc1OC`: the compound was classed as inactive in assay [1] and in assay [3].

For `O=[N+]([O-])c1ccc(O)c(-c2cc(C(F)(F)F)nc(-c3ccccc3)n2)c1`, the compound was called inactive in assay [1] and in assay [3].

As to `COc1cc2c(c(OC)c1OC)-c1ccc(SC)c(=O)cc1C(NC(=O)C(F)(F)F)CC2` (configuration not stated), the result in assay [1] and in assay [3] was inactive.

For `CN(/N=C/c1ccc(O)cc1O)c1nc(-c2ccccc2)cc(-c2ccccc2)n1`, the compound was classed as inactive in assay [1] and in assay [3].

Take `O=C(NN=Cc1c(O)ccc2ccccc12)c1ccncc1`: the compound was classed as inactive in assay [1] and in assay [3].

For the compound `O=C(COC(=O)/C(=C/c1cccs1)c1cccs1)NC(c1ccccc1)c1ccccc1`, the outcome in assay [1] and in assay [3] was inactive.

As to `O=C(NCCc1ccccc1F)c1ccc2c(c1)OCCO2`, the result in assay [1] and in assay [3] was inactive.

For the compound `COc1cc([C@@H]2c3cc4c(cc3[C@H](O)[C@H]3COC(=O)[C@H]23)OCO4)cc(OC)c1OC`, the call in assay [1] and in assay [3] was inactive.

Consider `C[C@@H]1CN([C@@H](C)CO)C(=O)Cc2cc(NC(=O)Nc3ccc(C(F)(F)F)cc3)ccc2O[C@@H]1CN(C)S(=O)(=O)c1ccc(Cl)cc1`, for which the compound was called inactive in assay [1] and in assay [3].

With `N#C[C@@H]1[C@H](c2ccc(C#Cc3ccc(F)cc3)cc2)[C@@H](CO)N1C(=O)Nc1ccc(F)cc1`, the result in assay [1] and in assay [3] was inactive.
